# From article PMC11062922 (Nature Chemical Biology, 2023)
# Like-named read-outs stand apart in the source and are kept apart here.
# What was measured:
# Parameters in all cases: species or system human, MV4-11 + K-562 + COLO205 + SK-N-BE2 + OVCAR-8
# GRK6 = conditions: read-out: apparent Kd; compound concentrations: 100 nM and 1000 nM (sheet 'Samples'), CATDS: 0.114980307902388; n = 1
# HSP90B1 = conditions: read-out: apparent Kd, n = 1
# MAP2K1 = conditions: read-out: apparent Kd; compound concentrations: 100 nM and 1000 nM (sheet 'Samples'), CATDS: 0.11714915098763; n = 1
# MAPK10 = conditions: read-out: apparent Kd; compound concentrations: 100 nM and 1000 nM (sheet 'Samples'), CATDS: 0.46372584389591998; n = 1
# MAPK8 = conditions: read-out: apparent Kd; compound concentrations: 100 nM and 1000 nM (sheet 'Samples'), CATDS: 0.17853758786403801; n = 1
# MAPK9 = conditions: read-out: apparent Kd; compound concentrations: 100 nM and 1000 nM (sheet 'Samples'), CATDS: 0.26244745216645099; n = 1
# GSK3A = conditions: read-out: apparent Kd, n = 1
# GSK3B = conditions: read-out: apparent Kd, compound concentrations: 100 nM and 1000 nM (sheet 'Samples'), n = 1
# ILK = conditions: read-out: apparent Kd; compound concentrations:100 nM and 1000 nM (sheet 'Samples'); n = 1
# ICK = conditions: read-out: apparent Kd, compound concentrations: 100 nM and 1000 nM (sheet 'Samples'), n = 1
# PRKCD = conditions: read-out: apparent Kd, compound concentrations: 100 nM and 1000 nM (sheet 'Samples'), n = 1
# PRKCQ = conditions: read-out: apparent Kd, compound concentrations: 100 nM and 1000 nM (sheet 'Samples'), n = 1
# STRADA = conditions: read-out: apparent Kd; compound concentrations: 100 nM and 1000 nM (sheet 'Samples'), CATDS: 0.19302175262426299; n = 1
# JAK2 = conditions: read-out: apparent Kd; compound concentrations:100 nM and 1000 nM (sheet 'Samples'); n = 1
# PRKCA = conditions: read-out: apparent Kd; compound concentrations: 100 nM and 1000 nM (sheet 'Samples'), CATDS: 0.213712947404604; n = 1
# PRKCB = conditions: read-out: apparent Kd; compound concentrations: 100 nM and 1000 nM (sheet 'Samples'), CATDS: 0.109320974178185; n = 1
# RPS6KA6 = conditions: read-out: apparent Kd; compound concentrations: 100 nM and 1000 nM (sheet 'Samples'), CATDS: 0.131410075991204; n = 1
# [1] = compound concentrations:100 nM and 1000 nM (sheet 'Samples')
smiles,measurement,setting,value
CCC(=O)c1c(-c2ccccc2)c2cc(Cl)ccc2c(=O)n1Cc1cc(S(C)(=O)=O)n(CC(N)=O)n1 [TPKI-105],potency estimated from few doses,GRK6,2180 nM
same,potency estimated from few doses,"HSP90B1; compound concentrations: 100 nM and 1000 nM (sheet 'Samples'), CATDS: 0.138909392239214",1090 nM
same,potency estimated from few doses,MAP2K1,2010 nM
same,potency estimated from few doses,MAPK10,90.1 nM
same,potency estimated from few doses,MAPK8,543 nM
same,potency estimated from few doses,MAPK9,235 nM
Cc1nnc(-c2ccc3occ(-c4ccc(S(C)=O)cc4)c3c2)[nH]1 (centres unmarked) [TPKI-85],potency estimated from few doses,GSK3A; [1],339 nM
same,potency estimated from few doses,GSK3B; CATDS: 0.41063798470662799,861 nM
Cn1cc(C2=C(c3cccc(OCC(O)CO)c3)C(=O)NC2=O)c2ccccc21 (centres unmarked) [RO5198354-000],potency estimated from few doses,"GSK3A; compound concentrations: 100 nM and 1000 nM (sheet 'Samples'), CATDS: 0.57799072500507098",370 nM
same,potency estimated from few doses,GSK3B; CATDS: 0.44055416886874998,644 nM
COC(=O)Nc1nc2cc(Oc3ccc(NC(=O)Nc4cc(C(F)(F)F)ccc4Cl)cc3)ccc2[nH]1.Cl [GW697465A],potency estimated from few doses,HSP90B1; [1],1220 nM
same,potency estimated from few doses,ILK,2220 nM
Cn1cc(C2=C(c3cn(CCO)c4ccccc34)C(=O)NC2=O)c2ccccc21 [RO0318036-000],potency estimated from few doses,"GSK3A; compound concentrations: 100 nM and 1000 nM (sheet 'Samples'), CATDS: 0.34431860248680501",263 nM
same,potency estimated from few doses,GSK3B; CATDS: 0.35306232464093901,252 nM
same,potency estimated from few doses,ICK; CATDS: 0.173475626531951,1120 nM
same,potency estimated from few doses,PRKCD; CATDS: 0.14509929843566999,1970 nM
same,potency estimated from few doses,PRKCQ; CATDS: 0.15135413462946001,1700 nM
CCCn1cc(C2=C(c3cn(C)c4ccccc34)C(=O)NC2=O)c2ccccc21 [RO0318549-000],potency estimated from few doses,"GSK3A; compound concentrations: 100 nM and 1000 nM (sheet 'Samples'), CATDS: 0.30461249661504503",823 nM
same,potency estimated from few doses,GSK3B; CATDS: 0.29770520720673899,857 nM
same,potency estimated from few doses,ICK; CATDS: 0.23938622627213799,1320 nM
same,potency estimated from few doses,STRADA,2260 nM
O=C(Nc1cccnc1)c1cc(-c2ccnc(F)c2)ccc1OCc1ccccc1 [GSK2578215],potency estimated from few doses,JAK2,322 nM
Cn1cc(C2=C(c3cn(CCCCCN)c4ccccc34)C(=O)NC2=O)c2ccccc21 [RO0317843-000],potency estimated from few doses,"GSK3A; compound concentrations: 100 nM and 1000 nM (sheet 'Samples'), CATDS: 0.120915323717963",500 nM
same,potency estimated from few doses,GSK3B; CATDS: 0.12552661641342699,455 nM
same,potency estimated from few doses,PRKCA,159 nM
same,potency estimated from few doses,PRKCB,666 nM
same,potency estimated from few doses,PRKCD; CATDS: 0.13254198888423899,398 nM
same,potency estimated from few doses,PRKCQ; CATDS: 0.26439518938370499,114 nM
same,potency estimated from few doses,RPS6KA6,407 nM
